Outcome data for 30 compounds are collected here from PubChem BioAssay (NCATS).

Records with an inconclusive call do not appear. Activity calls are given as the source filed them. The call rests on the fitted dose curve; in most records, active means well fitted inhibition curve with a large enough effect; inconclusive means small, poorly fitted or top-dose-only effect, or effect the other way; inactive means flat fitted curve, though single readings scatter.

Chain of ATP-dependent 6-phosphofructokinase (Trypanosoma brucei brucei) (O15648 whole entry, looked up): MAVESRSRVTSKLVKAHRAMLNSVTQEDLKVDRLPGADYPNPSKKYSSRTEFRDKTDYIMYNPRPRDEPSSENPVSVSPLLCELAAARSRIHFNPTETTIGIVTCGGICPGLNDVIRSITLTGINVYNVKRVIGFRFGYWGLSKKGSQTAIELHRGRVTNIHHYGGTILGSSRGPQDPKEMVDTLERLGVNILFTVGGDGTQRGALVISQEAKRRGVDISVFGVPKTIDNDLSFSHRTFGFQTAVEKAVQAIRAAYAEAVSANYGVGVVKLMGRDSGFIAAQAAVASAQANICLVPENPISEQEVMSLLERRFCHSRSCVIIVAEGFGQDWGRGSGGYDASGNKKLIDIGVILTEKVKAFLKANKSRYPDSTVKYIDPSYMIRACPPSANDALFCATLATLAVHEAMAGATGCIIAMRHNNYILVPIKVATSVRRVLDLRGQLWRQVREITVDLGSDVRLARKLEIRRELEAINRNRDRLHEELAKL

The assay has as its target ATP-dependent 6-phosphofructokinase (Trypanosoma brucei brucei) (UniProt O15648). The assay can be described thus: qHTS Assay to Find Inhibitors of T. brucei phosphofructokinase: hit validation (AID 492961).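 Further: luminescence reports ADP formed as PFK phosphorylates fructose-6-phosphate with ATP.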 Particulars: T. brucei PFK, ADP-Glo luminescence; series mostly up to 51.4 µM. Put shortly:
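Percent activity derived from corrected luminescence, normalized between 0x and 1x enzyme controls, then fitted to concentration-response curves. Conditions: 1.25 nM PFK, 0.1 mM ATP, 0.5 mM F6P, 45 min RT.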
On the technique in general: In qHTS, concentration-response curves come from the screen itself.
Turning to `NNc1ccccc1`, the result was inactive.
Regarding `O=c1oc2ccccc2c(O)c1Cc1c(O)c2ccccc2oc1=O`, the call was inactive.
As for `CN1C(=O)CC(=O)N(c2ccccc2)c2cc(Cl)ccc21`, the call was inactive.
On to `COC1CC(=C(c2cccs2)c2cccs2)C[N+](C)(C)C1` (stereo not given), for which the compound was called inactive.
Take `O=C1CN=C(c2ccccc2)c2cc([N+](=O)[O-])ccc2N1`: the compound was classed as inactive.
On to `CCC(C)(C)c1ccc(O)cc1`, for which the compound was called inactive.
`COP(=S)(OC)Oc1ccc(SC)c(C)c1`: the compound was classed as inactive.
With `CC(C)(C)NCC(O)c1cc(Cl)c(N)c(C(F)(F)F)c1` (stereo not given), the call was inactive.
For the compound `C[C@]12CC[C@@H]3c4ccc(OC(=O)N(CCCl)CCCl)cc4CC[C@H]3[C@@H]1CC[C@@H]2O`, the result was inactive.
Consider `CN1CCC(O)(c2ccc(F)cc2)C(C(=O)c2ccc(F)cc2)C1` (stereo not given), for which the outcome was inactive.
Take `CN1C(=O)NC(=O)C(C)(C2=CCCCC2)C1=O` (stereo not given): the call was inactive.
`COc1c2c(cc3c1OCO3)CCN(C)C2`: the result was inactive.
With `CN1C(=O)C(O)N=C(c2ccccc2)c2cc(Cl)ccc21` (stereo not given), the result was inactive.
For the compound `Cc1nnc2n1-c1ccc(Cl)cc1C(c1ccccc1)=NC2`, the call was inactive.
On to `O=C1Nc2ccc(Cl)cc2C(c2ccccc2)=NC1O` (stereo not given), for which the outcome was inactive.
For `Nc1ccccc1C(=O)O` the value was “inactive”.
On to `Clc1ccc(C(c2ccc(Cl)cc2)C(Cl)(Cl)Cl)cc1`, for which the result was inactive.
Regarding `COc1ccc2c(c1)C13CCCC[C@@H]1C(C2)N(C)CC3` (stereo not given in full), the outcome was inactive.
Next, `C[C@](O)(CS(=O)(=O)c1ccc(F)cc1)C(=O)Nc1ccc(C#N)c(C(F)(F)F)c1`: “inactive”; `CN1C(=O)COc2c(C(=O)NC3CN4CCC3CC4)cc(Cl)cc21` (stereo not given): “inactive”.
On to `C=CCN1C[C@H](C)N([C@H](c2ccc(C(=O)N(CC)CC)cc2)c2cccc(OC)c2)C[C@H]1C`, for which the result was inactive.
Regarding `CC(C)NC(C)C`, the result was inactive.
With `CCCC(C)(COC(N)=O)COC(N)=O`, the compound was classed as inactive.
Regarding `NC(=O)CS(=O)C(c1ccccc1)c1ccccc1` (stereo not given), the result was inactive.
For the compound `CN1C[C@H](C(=O)N[C@]2(C)O[C@@]3(O)[C@@H]4CCCN4C(=O)[C@H](Cc4ccccc4)N3C2=O)C=C2c3cccc4[nH]cc(c34)C[C@H]21`, the call was inactive.
In the case of `COc1cccc([C@@]2(O)CCCC[C@@H]2CN(C)C)c1`, the result was inactive.
Regarding `CCCCCCCCCC(=O)O[C@H]1CC[C@H]2[C@@H]3CCC4=CC(=O)CC[C@@H]4[C@H]3CC[C@]12C`, the outcome was inactive.
As to `O=C(N/N=C/c1ccc([N+](=O)[O-])o1)c1cc([N+](=O)[O-])cc([N+](=O)[O-])c1O`, the call was inactive.
Regarding `COC(=O)C(c1ccccc1)C1CCCCN1` (stereo not given), the compound was classed as inactive.
Consider `Nc1ccc([As](=O)(O)O)cc1`, for which the outcome was inactive.
